Inconclusive results are not listed. Calls of active or inactive are those of the source. Calls follow the shape of the dose curve; as a rule, active = well fitted curve in the direction sought with a large enough effect; inconclusive = small, poorly fitted or top-dose-only effect, or another doubt; inactive = no such curve, though single readings can be large; an effect the other way counts as inactive or inconclusive.
Key:
[1] = qHTS of pediatric cancer cell lines to identify multiple opportunities for drug repurposing: Primary screen for TC32 cells (AID 1347089); also: nearly all actives have a fitted effect of over 60% in size; also: potency is read from the fitted curve at half-maximal effect
Outline: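 In the primary qHTS, MIPE compounds were tested at 11 concentrations (0.78 nM to 46 µM) and NPC compounds at 8 (0.59 nM to 46 µM) on TC32 cells for 48 h. CellTiter-Glo luminescence gave viability.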

[2] = qHTS of pediatric cancer cell lines to identify multiple opportunities for drug repurposing: Primary screen for DAOY cells (AID 1347090); also: nearly all actives have a fitted effect of over 55% in size; also: potency is read from the fitted curve at half-maximal effect
Outline: (§1)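 Cell viability, CellTiter-Glo luminescence; 500-1,000 cells/well, 8- or 11-point titration, 48 h compound exposure at 37 degrees C, 5% CO2. Controls: DMSO neutral, bortezomib 2.3 µM final as positive.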

[3] = qHTS of pediatric cancer cell lines to identify multiple opportunities for drug repurposing: Primary screen for NB-EBc1 cells (AID 1347095); also: potency is read from the fitted curve at half-maximal effect
Outline: (§2)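 Cells seeded at 500-1,000 cells/well in growth media, rested 5 hours at 37 degrees C, 5% CO2, then dosed; MIPE compounds at 11-point (from 0.78 nM) and NPC at 8-point (from 0.59 nM) final concentrations. Viability by CellTiter-Glo luminescence after 48 hours.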

[4] = qHTS of pediatric cancer cell lines to identify multiple opportunities for drug repurposing: Primary screen for U-2 OS cells (AID 1347096); also: nearly all actives have a fitted effect of over 50% in size; also: potency is read from the fitted curve at half-maximal effect
Outline: (§3)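 Cells (500-1,000/well) rested 5 h, then received compounds for 48 h; metabolically active cells were measured by CellTiter-Glo luminescence. Final concentrations spanned up to 46 µM (MIPE, 11-point) or 0.59 nM-46 µM (NPC, 8-point) in primary screens, 11-point in follow-ups.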

[5] = qHTS of pediatric cancer cell lines to identify multiple opportunities for drug repurposing: Primary screen for SK-N-SH cells (AID 1347098); also: nearly all actives have a fitted effect of over 65% in size; also: potency is read from the fitted curve at half-maximal effect
Outline: as §3

[6] = qHTS of pediatric cancer cell lines to identify multiple opportunities for drug repurposing: Primary screen for NB1643 cells (AID 1347099); also: nearly all actives have a fitted effect of over 50% in size; also: potency is read from the fitted curve at half-maximal effect
Outline: as §2

[7] = qHTS of pediatric cancer cell lines to identify multiple opportunities for drug repurposing: Primary screen for BT-12 cells (AID 1347101); also: nearly all actives have a fitted effect of over 25% in size; also: potency is read from the fitted curve at half-maximal effect
Outline: as §3

[8] = qHTS of pediatric cancer cell lines to identify multiple opportunities for drug repurposing: Primary screen for OHS-50 cells (AID 1347103); also: potency is read from the fitted curve at half-maximal effect; nearly all actives have a fitted effect of over 40% in size
Outline: as §3

[9] = qHTS of pediatric cancer cell lines to identify multiple opportunities for drug repurposing: Primary screen for MG 63 (6-TG R) cells (AID 1347105); also: nearly all actives have a fitted effect of over 50% in size; also: potency is read from the fitted curve at half-maximal effect
Outline: as §2

[10] = qHTS of pediatric cancer cell lines to identify multiple opportunities for drug repurposing: Primary screen for control Hh wild type fibroblast cells (AID 1347106); also: nearly all actives have a fitted effect of over 55% in size; also: potency is read from the fitted curve at half-maximal effect
Outline: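 Viability after 48 h compound treatment at 37C, 500-1,000 cells/well, read as ATP luminescence with CellTiter-Glo. Primary screens used 11-point (MIPE, 0.78 nM-46 µM) or 8-point (NPC, 0.59 nM-46 µM) final concentrations; follow-up screens used 11-point dilutions.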

[11] = qHTS of pediatric cancer cell lines to identify multiple opportunities for drug repurposing: Primary screen for Rh30 cells (AID 1347107); also: nearly all actives have a fitted effect of over 75% in size; also: potency is read from the fitted curve at half-maximal effect
Outline: as §3

[12] = qHTS of pediatric cancer cell lines to identify multiple opportunities for drug repurposing: Primary screen for Rh41 cells (AID 1347108); also: nearly all actives have a fitted effect of over 70% in size; also: potency is read from the fitted curve at half-maximal effect
Outline: as §2

[13] = qHTS of pediatric cancer cell lines to identify multiple opportunities for drug repurposing: Primary screen for SK-N-MC cells (AID 1347093); also: potency is read from the fitted curve at half-maximal effect
Outline: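 Metabolically active cells were quantified by ATP-dependent luminescence (CellTiter-Glo, 15 min at room temperature) following 48 h treatment. Cells had been plated at 500-1,000 per well and settled for 5 h beforehand.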

[14] = qHTS of pediatric cancer cell lines to identify multiple opportunities for drug repurposing: Primary screen for BT-37 cells (AID 1347094); also: potency is read from the fitted curve at half-maximal effect
Outline: as §2

[15] = qHTS of pediatric cancer cell lines to identify multiple opportunities for drug repurposing: Primary screen for Saos-2 cells (AID 1347097); also: nearly all actives have a fitted effect of over 40% in size; also: potency is read from the fitted curve at half-maximal effect
Outline: as §2

[16] = qHTS of pediatric cancer cell lines to identify multiple opportunities for drug repurposing: Primary screen for LAN-5 cells (AID 1347100); also: potency is read from the fitted curve at half-maximal effect
Outline: as §3

[17] = qHTS of pediatric cancer cell lines to identify multiple opportunities for drug repurposing: Primary screen for Rh18 cells (AID 1347102); also: nearly all actives have a fitted effect of over 65% in size
Outline: as §3

[18] = qHTS of pediatric cancer cell lines to identify multiple opportunities for drug repurposing: Primary screen for RD cells (AID 1347104); also: nearly all actives have a fitted effect of over 55% in size; also: potency is read from the fitted curve at half-maximal effect
Outline: as §2

[19] = qHTS of pediatric cancer cell lines to identify multiple opportunities for drug repurposing: Primary screen for A673 cells (AID 1347092); also: nearly all actives have a fitted effect of over 45% in size; also: potency is read from the fitted curve at half-maximal effect
Outline: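 48 h compound exposure, A673, 500-1,000 cells/well, 37 degrees C/5% CO2. MIPE: 11-point, 0.78 nM-46 µM; NPC: 8-point, 0.59 nM-46 µM (final). Readout CellTiter-Glo luminescence after 15 min RT.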

[20] = qHTS of pediatric cancer cell lines to identify multiple opportunities for drug repurposing: Primary screen for SJ-GBM2 cells (AID 1347091)
Outline: as §1

Measured: Potency

CN1C[C@H](CNC(=O)OCc2ccccc2)C[C@@H]2c3cccc4c3c(cn4C)C[C@H]21
active: [5] 27.3 µM | [7] 15.5 µM | [8] 21.9 µM
inactive: [1] | [2] | [3] | [4] | [6] | [9] | [10] | [11] | [12]

CC1=C2C[C@@H]3[C@@H](CC=C4C[C@@H](O)CC[C@@]43C)[C@@H]2CC[C@]12O[C@H]1C[C@H](C)CN[C@H]1[C@H]2C
active: [5] 6.07 µM
not listed: [2] | [3] | [7] | [8] | [11] | [12] | [19] | [20]
inactive: all other assays above

C[C@H]1O[C@@H](O[C@H]2[C@@H](O)C[C@H](O[C@H]3[C@@H](O)C[C@H](O[C@H]4CC[C@@]5(C)[C@H](CC[C@@H]6[C@@H]5CC[C@]5(C)[C@@H](C7=CC(=O)OC7)CC[C@]65O)C4)O[C@@H]3C)O[C@@H]2C)C[C@H](O)[C@@H]1O
active: [1] 0.0374 µM | [2] 0.0133 µM | [19] 0.0133 µM | [13] 0.0053 µM | [14] 0.0098 µM | [5] 0.0864 µM | [6] 0.0299 µM | [16] 0.0473 µM | [7] 0.0219 µM | [8] 0.011 µM | [18] 0.0075 µM | [9] 0.0053 µM | [10] 0.841 µM
inactive: [11]

C[C@@H]1[C@@H](C(=O)C[C@H]2O[C@@H]3O[C@]4(C)CC[C@@H]5[C@H](C)CC[C@@H]([C@H]2C)[C@@]35OO4)O[C@@H]2O[C@]3(C)CC[C@H]4[C@H](C)CC[C@@H]1[C@@]24OO3
inactive: [4] | [17] | [9] | [10] | [11]
active: [13] 0.372 µM | [14] 1.09 µM | [3] 0.469 µM | [6] 4.69 µM | [16] 16.6 µM | [7] 0.432 µM | [8] 0.385 µM

COc1ccccc1N1CCNCC1
not listed: [8] | [13]
inactive: all other assays above

O=P1(NCCCl)OCCCN1CCCl (configuration not stated)
not listed: [8] | [19] | [20]
inactive: all other assays above

c1ccc2c(c1)OCC(C1=NCCN1)O2 (configuration not stated)
inactive: [1] | [4] | [11]
active: [2] 26.6 µM | [19] 13.3 µM | [13] 18.8 µM | [15] 23.7 µM | [5] 13.7 µM | [6] 23.7 µM | [16] 26.6 µM | [7] 19.5 µM | [18] 21.1 µM

COc1ccc2c(c1OC)CN1CCc3cc4c(cc3C1C2)OCO4 (configuration not stated)
active: [14] 17.2 µM | [7] 15.5 µM
not listed: [8] | [13] | [16] | [19]
inactive: all other assays above

CC(CCc1ccccc1)NC(C)C(O)c1ccc(O)cc1 (configuration not stated)
not listed: [8] | [12] | [13]
inactive: all other assays above

C=C1C[C@@H]2[C@H](CC[C@]3(C)C(=O)CC[C@@H]23)[C@@]2(C)C=CC(=O)C=C12
not listed: [7] | [8] | [13] | [14] | [15] | [19]
inactive: all other assays above

CCC(COC(=O)c1cc(OC)c(OC)c(OC)c1)(c1ccccc1)N(C)C (configuration not stated)
not listed: [7] | [8] | [16] | [20]
inactive: all other assays above

CC(O)(CS(=O)(=O)c1ccc(F)cc1)C(=O)Nc1ccc(C#N)c(C(F)(F)F)c1 (configuration not stated)
active: [2] 2.96 µM | [19] 1.18 µM | [13] 0.469 µM | [3] 3.32 µM | [15] 23.5 µM | [6] 3.32 µM | [18] 5.9 µM | [9] 3.72 µM | [11] 3.72 µM | [12] 3.72 µM
inactive: [14] | [4] | [5] | [17]

CCOC(=O)C1(c2ccccc2)CCN(CCC(C#N)(c2ccccc2)c2ccccc2)CC1
inactive: [4] | [5] | [10]
active: [13] 4.73 µM | [3] 18.8 µM | [8] 12.3 µM

CO[C@]12CC[C@@]3(C[C@@H]1[C@](C)(O)C(C)(C)C)[C@@H]1Cc4ccc(O)c5c4[C@@]3(CCN1CC1CC1)[C@H]2O5
active: [19] 48.1 µM | [13] 30.3 µM | [14] 39.6 µM | [4] 38.2 µM | [15] 30.3 µM | [8] 25 µM | [9] 30.3 µM

— PubChem BioAssay (NCATS)
